Lmaj promast: Leishmania major promastigote growth inhibition, primary screen. Leishmania major promastigotes, resazurin fluorescence viability. inhibition, % at 10 µM. 200,000 compounds, 9% hits; in the data active = inhibition above about 50%;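 also: promastigotes grown with compound for 44 hours at 28 °C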
p97 ATPase inh: inhibitors of human p97 ATPase, primary screen, biochemical. recombinant p97 ATPase, Kinase-Glo ATP luminescence, 3 h. AID 1481, 2009. inhibition, % at 8 µM. 220,000 compounds, 0.42% hits. Transitional endoplasmic reticulum ATPase (Homo sapiens), P55072; in the data active = inhibition above about 15%;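 also: 0% = DMSO vehicle and 100% = wells lacking enzyme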
HCT116 bCat-KO: primary screen for growth suppressors in beta-catenin knockout HCT116 cells (colon tumor, human); HCT116 beta-catenin knockout viability, CellTiter-Glo, 60 h; active compounds read low; viability, % at 10 µM; 140,000 compounds, 1.5% hits; AID 818, 2007;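 active = viability at or under a set limit, the compound median less 4 SD, cut at about 6% in these data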;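 also: 0% = Hyamine 1622 control at 20 µM and 100% = untreated cell control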
Insulin prom inh: inhibitors of insulin promoter-driven GFP, primary screen, imaging, TRM-6 cells (human fetal islet line), eGFP reporter, cell count; 130,000 compounds, 0.9% hits; AID 1273, 2008; inhibition, % at 2 µM; reporter expression induced with tamoxifen;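 active = inhibition above the mean plus 3 SD, with well images judged a real hit on visual review, cut at about 60% in these data, passing the limit was not always enough; inconclusive = inhibition over the cutoff but images rejected on review; inactive = inhibition not above the cutoff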
ROMK primary: ROMK potassium channel modulators, primary screen, cell-based, thallium flux, MLSMR library; 130,000 compounds, 2% hits; B-score at 10 µM; AID 1918, 2009; Tet-inducible ROMK, thallium flux fluorescence; actives lie on both sides; ATP-sensitive inward rectifier potassium channel 1 (Homo sapiens), P48048;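 active = signal ratio slope over the read window, or its plate-corrected B-score, at least 3 SD from the plate mean, either direction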;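 also: B-score of the F/F0 ratio slope over 7 to 12 s after thallium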
Target sequence (P48048 whole entry, looked up): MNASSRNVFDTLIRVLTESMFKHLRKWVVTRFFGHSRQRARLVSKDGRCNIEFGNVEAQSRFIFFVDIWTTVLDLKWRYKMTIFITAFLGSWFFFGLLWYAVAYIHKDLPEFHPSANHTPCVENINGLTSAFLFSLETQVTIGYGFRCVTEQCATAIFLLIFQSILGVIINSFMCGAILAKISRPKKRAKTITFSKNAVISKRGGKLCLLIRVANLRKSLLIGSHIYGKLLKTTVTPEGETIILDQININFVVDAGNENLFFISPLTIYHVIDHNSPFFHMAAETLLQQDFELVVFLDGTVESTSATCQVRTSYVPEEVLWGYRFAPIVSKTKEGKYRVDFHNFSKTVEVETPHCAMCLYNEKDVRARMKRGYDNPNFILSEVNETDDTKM
PTEN del growth: growth suppression of PTEN-null HCT116, primary screen, cell-based, CellTiter-Glo; AID 827, 2007; HCT116 PTEN-null viability, 60 h; active compounds read low; 140,000 compounds, 1.2% hits; viability, % at 10 µM;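 active = viability at or below a set limit, 4 SD under the median of all tested compounds, cut at about 3.7% in these data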;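 also: PTEN knockout HCT116 line with beta catenin targeted HCT116 as companion control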
ROMK hit retest: ROMK channel modulator hit retest, confirmation, cell-based, thallium flux, duplicate, resupplied hits | shares compounds with ROMK primary | normalized thallium flux (F/F0 slope) at 10 µM | 3,000 compounds, 54% hits | fluorescence ratio; active compounds read low;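 active = Flux at 10 µM at least 3 SD below or above vehicle control mean in one or both replicates; inconclusive = no clear call, values can overlap the other calls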
Active calls of the source: *; ? = inconclusive; · = not tested or not shown. The list is not random: actives were taken first. Their share in the collection is about 10%.

SMILES | Lmaj promast | p97 ATPase inh | HCT116 bCat-KO | Insulin prom inh | ROMK primary | PTEN del growth | ROMK hit retest
COc1ccccc1N1C(=O)C2C(C(=O)c3ccccc3)=NN(c3ccccc3)C2C1=O (centres undefined) | · | 1 | · | · | · | · | 0.063*
COc1ccc(Oc2c(Cl)cnn(-c3ccc(F)cc3)c2=O)cc1 | 12 | 9 | 95 | 0 | · | 93 | ·
O=C(CCl)N(c1ccc(Cl)cc1)c1c[nH]c2ccccc12 | 100* | 4 | 1.7* | -257 | -2.2 | 1.8* | 0.056*
O=C(CN(Cc1ccccc1F)C(=O)Cn1nnc(-c2cccs2)n1)NC1CCCCC1 | 16 | -7 | 84 | -34 | · | 79 | ·
COC(=O)c1ccc(/C=N/Nc2nc3ccccc3[nH]2)cc1 | 37 | 5 | · | · | 0.24 | · | ·
Oc1ccc(F)c2cccnc12 | 8 | -1 | · | · | -0.46 | · | ·
COc1ccc(CCCC(=O)NCc2ccccc2)cc1C | -4 | 2 | 32 | -70 | 4* | 29 | 0.088
COc1cc(CN2CCc3ccccc3C2)ccc1O | · | 5 | · | · | · | · | ·
CS(=O)(=O)N(CC(=O)Nc1cc(Cl)ccc1Cl)c1ccccc1 | 4 | -1 | 91 | 3 | -0.25 | 91 | ·
CN(C)CCCN(C(=O)c1ccc(S(=O)(=O)N(C)C)cc1)c1nc2cc3c(cc2s1)OCO3 | 10 | 1 | · | 37 | -0.6 | · | ·
COc1ccc2nccc(/C=C/c3ccnc4ccc(OC)cc34)c2c1 | · | -2 | · | · | · | · | ·
O=S(=O)(Nc1ccc(-n2cccc2)cc1)c1ccc(Cl)cc1Cl | -6 | 1 | 93 | 50 | · | 95 | ·
COc1cccc(CNCCNC(=O)c2ccco2)c1OC | 7 | -3 | 92 | -28 | 2.9* | 92 | 0.078
CCc1nnc(NC(=O)c2ccc(S(=O)(=O)N3CCc4ccccc4C3)cc2)s1 | -5 | 3 | 73 | -27 | 0.25 | 84 | ·
CCOC(=O)N1CCC(NC(=O)c2ccc3c(c2)sc2nc(-c4ccc(OC)cc4)cn23)CC1 | 0 | -2 | 98 | 30 | -0.0093 | 112 | ·
Cc1cc(C)n(C(=O)/C(C#N)=N/Nc2cc(Cl)cc(Cl)c2)n1 | -5 | -2 | · | 18 | -1.5 | · | ·
c1ccc(CSc2ccc(-c3ccco3)nn2)cc1 | 2 | 2 | 89 | 32 | · | 94 | ·
CC1CCC(C(C)C)C(OC(=O)C[n+]2cc(-c3ccc(Cl)cc3)n3c2CCC3)C1 (centres undefined) | · | -1 | · | · | -6.6* | · | 0.047*
Cc1ccc(C)n1-c1sc2c(c1C#N)CCC(C)C2 (centres undefined) | -4 | -6 | 70 | 1 | -0.47 | 70 | ·
C=C(C)C1CC=C(C)/C(=N\NC(=O)CNc2cccc3ccccc23)C1 (centres undefined) | 0 | 5 | 87 | · | · | 88 | ·
CN1CCC(N(C)C(=O)/C(C#N)=C/c2ccc(OC(F)F)cc2)CC1 | · | 4 | · | · | · | · | 0.046*
NC(=S)N/N=C/c1coc2ccc(Br)cc2c1=O | · | 4 | · | · | 0.051 | · | ·
Cc1ccc(C2CC2C(=O)NNC(=S)Nc2cccc(Cl)c2)cc1 (centres undefined) | -4 | -2 | 85 | 23 | · | 80 | ?
Cc1nn(CC(O)COc2ccc3c(c2)CCC3)c(C)c1C (centres undefined) | 11 | -2 | 71 | -20 | -3.7* | 79 | 0.066*
CCOC(=O)C(CC)n1nc(C)n2c(cc3sccc32)c1=O (centres undefined) | -5 | -4 | · | -30 | · | · | ·
COc1cc(/C=N/NC(=S)NCCN2CCOCC2)ccc1O | 1 | -1 | 90 | 13 | 0.91 | 102 | ·
Clc1cncc(Cl)c1N/N=C/c1ccncc1 | 26 | 3 | 61 | 62* | 4.1* | 64 | 0.12*
CCOC(=O)Nc1nc(-c2ccccc2)c(C(=O)c2ccccc2)s1 | 6 | -3 | 17 | 19 | 3.6* | 15 | 0.082
CCOc1cc(CNc2ccc3c(c2)OCCO3)cc(Br)c1OC | 1 | -3 | 11 | -83 | 4.9* | 16 | 0.076
O=C(CCC(=O)Nc1ccccc1)NNS(=O)(=O)c1ccccc1[N+](=O)[O-] | -4 | 3 | · | · | 0.44* | · | 0.087

Screens (PubChem)
